Sampled rows, rich in hits. Any-hit rate of the full collection: about 2.1%.
Mito fusion act: inhibitors of mitochondrial division or activators of mitochondrial fusion | S. cerevisiae fusion-defective mutant growth rescue, CellTiterGlo 48 h | Potency, µM (series often up to 46.1 µM), for inactives: at the highest dose growth rescue (activation), usual class: activators | actives 0.23% (n = 320,000) | AID 485298; note: potency is the fitted concentration of half-maximal effect; % of control where 0% means no effect; nearly all actives have a fitted effect of over 45% in size
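Compounds are tested for their ability to restore growth of mitochondrial fusion-defective yeast strains at non-permissive 37C in YPEG medium over 48 hours. Viability is quantified by luciferase luminescence.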
uPA generation: inhibitors of cell surface uPA generation | cell surface uPA generation assay, qHTS | Potency, µM (titrated, usually from 38.3 µM), without a hit: top-dose activity change, negative = inhibition, usual class: inhibitors | actives 0.31% (n = 330,000) | AID 540303; active = well fitted inhibition curve with a large enough effect; inconclusive = small, poorly fitted or top-dose-only effect; inactive = no such curve, though single readings can be large or run the other way; tested in mouse RAW 264.7 cells; note: potency is the fitted concentration of half-maximal effect; % is set by controls: 0 for no effect and ±100 for the full control effect; nearly all actives have a fitted effect of over 55% in size
p53 reactivator: restores transcriptional activity of mutant p53; H1299 p53-A138V BP100-luciferase reporter, luminescence, 24 h; Potency, µM (doses to about 92.2 µM), inactives show top-dose activity change, positive = activation, hits mostly activators; actives 0.063% (n = 320,000); AID 504706; note: potency is the fitted concentration of half-maximal effect; % of control where 0% means no effect; nearly all actives have a fitted effect of over 45% in size
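p53-null H1299 cells stably carrying temperature-sensitive p53-A138V and a BP100-luciferase reporter were pinned with compounds (4-point, 1:5 series) and held 24 hrs at 37 deg C. Luminescence was read 10 min after detection reagent.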
ClpP mod: qHTS Assay for Activators of ClpP | ATP-dependent Clp protease proteolytic subunit (Bacillus subtilis (strain 168)), P80244 | purified B. subtilis ClpP, FRET peptide cleavage, 20 min | Potency, µM (titrated, usually from 57.5 µM), inactives show top-dose activity change, negative = active | actives 1.9% (n = 340,000) | AID 651965, 2013; active = well fitted falling curve with a large enough effect; inconclusive = small, poorly fitted or top-dose-only effect; inactive = no such curve, though single readings can be large or run the other way; note: potency is the fitted concentration of half-maximal effect; the source files actives as falling curves though it sought activators and does not explain the sign; nearly all actives have a fitted effect of over 65% in size
Target sequence (P80244 whole entry, looked up): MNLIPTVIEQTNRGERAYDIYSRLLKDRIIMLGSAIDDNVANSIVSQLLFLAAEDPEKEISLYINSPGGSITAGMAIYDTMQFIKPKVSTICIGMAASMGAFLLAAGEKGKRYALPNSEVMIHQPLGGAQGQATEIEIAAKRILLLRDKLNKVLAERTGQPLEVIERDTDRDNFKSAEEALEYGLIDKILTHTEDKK
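Buffer: 100 mM Tris/HCl pH8, 100 mM KCl, 0.05% low protease BSA, 2.5% glycerol, 0.01% Tween-20. ClpP 10 microg/mL final; 20 min RT; delta FRET normalized to ADEP and DMSO controls.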
B2AR arrestin: recruits beta-arrestin to the human beta2-adrenergic receptor; beta-arrestin recruitment to beta2AR, cell-based reporter; Potency, µM (top dose mostly 46.1 µM), without a hit: top-dose activation, most hits filed as activators; actives 0.02% (n = 330,000);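 note: potency is the fitted concentration of half-maximal effect; 0% = DMSO controls and full agonism = EC100 isoproterenol or metaproterenol; nearly all actives have a fitted effect of over 65% in size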
Target sequence (P07550 whole entry, looked up): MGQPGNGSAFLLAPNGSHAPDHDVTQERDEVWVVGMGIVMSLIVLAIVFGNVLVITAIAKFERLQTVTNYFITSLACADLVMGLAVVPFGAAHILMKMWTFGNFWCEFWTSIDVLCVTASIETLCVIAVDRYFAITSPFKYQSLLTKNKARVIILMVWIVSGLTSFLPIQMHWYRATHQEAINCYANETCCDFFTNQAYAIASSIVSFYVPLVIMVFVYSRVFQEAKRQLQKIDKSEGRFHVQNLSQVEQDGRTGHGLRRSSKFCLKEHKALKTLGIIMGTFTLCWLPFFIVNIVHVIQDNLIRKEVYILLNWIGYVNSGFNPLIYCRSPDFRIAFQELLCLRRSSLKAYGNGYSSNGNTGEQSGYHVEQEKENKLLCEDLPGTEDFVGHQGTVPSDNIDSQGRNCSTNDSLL
Giardia killer: Giardia lamblia killing; Giardia lamblia trophozoite viability; activity change, % at 7.66 µM, hits read low; actives 0.15% (n = 340,000); in the data active = activity change below about -80%; inconclusive = between about -30% and that limit;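 note: parasites exposed to compound for two days anaerobically before the ATP read; % is set by controls: 0 for no effect and ±100 for the full control effect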
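Giardia lamblia trophozoites (100 cells/well) were incubated with compounds for 48 h at 37 deg C under anaerobic conditions. Viability was read as ATP content by one-step luminescence after 15-30 min at room temperature.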
Active calls of the source: *; u = inconclusive; x = no result given; ! = not active in a repeat. Unless noted, calls come from the whole dose curve; as a rule, active = well fitted curve in the direction sought with a large enough effect; inconclusive = small, poorly fitted or top-dose-only effect, or another doubt; inactive = no such curve, though single readings can be large; an effect the other way counts as inactive or inconclusive.

SMILES	Mito fusion act	uPA generation	p53 reactivator	ClpP mod	B2AR arrestin	Giardia killer
CCOC(=O)c1c(NC(=O)c2nn(CC)cc2Br)sc2c1CCCCC2	9%	-1%	7%	28µM*	0%	-3
COC(=O)C1Cc2c([nH]c3ccccc23)CN1 (configuration not stated)	-2%	-8%	6%	32µM*	-1%	-14
O=C(OC1CCOC1=O)c1cc(-c2ccc(Br)cc2)nc2ccccc12 (configuration not stated)	9%	x	1%	u	0%	-3
Cc1ccc(OCC(=O)Nc2ccc3nc(SCCOc4ccccc4)sc3c2)cc1	x	x	x	-3%	x	x
Cc1cc(C(=O)NCc2cc(C)n(C)n2)sc1-c1ccccc1	7%	-3%	20%	25µM*	0%	22
O=C(Nc1ccc2ccccc2c1)c1ccc(Cl)cc1	-2%	10µM*	u	-4%	0%	-5
CC1(C)Cc2c(C#N)c(N3CCN(C(=O)c4ccco4)CC3)nc(Cc3ccccc3)c2CO1	0%	12%	-4%	28µM*	0%	-11
CCOc1ccc(N(C)S(=O)(=O)c2ccc3c(c2)C(C)(C)C(=O)N3C)cc1	x	x	x	-1%	x	x
O=S1(=O)C2CC3CCC2(CN1Cc1cccc(F)c1)O3 (configuration not stated)	x	x	x	x	x	-1
CC1CCN(C(=O)CN2c3ccc(Br)cc3-c3ccccc3S2(=O)=O)CC1	x	x	x	3%	x	x
O=C(NCc1cccc(Br)c1)c1cnn(-c2ccc(F)cc2)c1-n1cccc1	x	x	x	-1%	x	x
CN(C)CCNC(=O)CN1C(=O)COc2ccc(S(=O)(=O)N3CCCC3)cc21	x	x	x	0%	x	x
COc1cc(-c2nnc(SCC3(c4ccc(Br)cc4)OCCO3)o2)cc(OC)c1OC	4%	-10%	-2%	28µM*	0%	11
CCCN(CCC)CCNC(=O)CS(=O)Cc1nc(-c2ccc(OC)c(OC)c2)oc1C (configuration not stated)	x	x	x	32µM*	x	x
Cc1ccsc1CNC1C2CC3CC(C2)CC1C3 (configuration not stated)	-6%	-3%	-5%	22µM*	-1%	-6
Cn1c(NCc2ccc(Cl)cc2)nc2ccccc21	3%	-2%	6%	x	0%	-14
O=C(CN1CCCCCCC1)N/N=C/c1ccc([N+](=O)[O-])o1	-16%	-12%	x	x	0%	u
c1ccc(Nc2c(-c3ccco3)nc3ccccn23)cc1	-1%	0%	9%	25µM*	-1%	5
CN(C(=O)CSc1ccccc1C(=O)O)C1CCCCC1	0%	3%	1%	1%	0%	16
Cc1ccsc1CNCC(O)c1ccccc1 (configuration not stated)	1%	-1%	x	x	1%	-4
CCCNC(=O)c1ccc2c(c1)sc1nc(-c3ccc(C)cc3)cn12	x	x	x	32µM*	x	x
CC(=O)N1CCc2c(sc3c2c(=O)n(-c2ccccc2)c(=O)n3CC(=O)c2ccc(F)cc2)C1	x	x	x	2%	x	x
Cc1ccc(S(=O)(=O)N2CC3C(=O)C[C@@H](c4ccccc4)N(S(=O)(=O)c4cccc(Cl)c4)C3CC2c2ccccc2)cc1 (some centres not stated)	x	x	x	1%	x	x
Cc1nc2ccccc2c(=O)n1C1CCCCCC1	0%	-3%	-6%	25µM*	0%	11
COc1cc(OC)c(Nc2cc(C)nc3ncnn23)cc1Cl	x	x	x	-1%	x	x
SMILES	Mito fusion act	uPA generation	p53 reactivator	ClpP mod	B2AR arrestin	Giardia killer
COc1ccc(/C=N/NC(=S)Nc2ccccc2)cc1COc1ccc(F)cc1F	-3%	-2%	-10%	35µM*	0%	-14
COc1ccccc1NC(=O)Cn1c(=O)n(Cc2ccco2)c(=O)c2oc3ccccc3c21	x	x	x	32µM*	x	x
O=C(CC12CC3CC(CC(C3)C1)C2)N/N=C/c1ccc([N+](=O)[O-])o1	u	-7%	16%	1%	0%	-94*
COc1ccccc1Oc1coc2cc(O)ccc2c1=O	-1%	-5%	1%	28µM*	-1%	3
COc1ccc(NS(=O)(=O)c2ccc(C)c(C(=O)O)c2)cc1	-4%	-3%	3%	-3%	-1%	-12
N=C(N)SCCc1cccc(CCSC(=N)N)c1	x	-13%	x	2%	x	-10
Cc1ccc2nc(-c3cccs3)c(Nc3c(C)cccc3C)n2c1	x	x	x	28µM*	x	x
COc1ccc(NS(=O)(=O)c2cc3[nH]c(=O)c(=O)[nH]c3cc2C)cc1OC	x	x	x	-1%	x	x
O=C(COC(=O)Cn1cc(C(F)(F)F)ccc1=O)Nc1ccc(Br)cc1F	-9%	0%	-5%	25µM*	-1%	-1
COc1cc2nc(C3CCC3)nc(N3CCN(c4ccccc4OC)CC3)c2cc1OC	14µM*	-11%	-10%	-3%	-1%	5
COC(=O)[C@@]12CCCCN1[C@H](c1ccc(-c3ccc(F)cc3)c(OC)c1)[C@H]1C(=O)N(C)C(=O)[C@H]12	x	16%	2%	-11%	0%	-4
O=C(c1cc(O)c(O)c([N+](=O)[O-])c1)c1ccccc1F	18µM*!	0%	-8%	-1%	0%	-20
COCCN(Cc1cn(C)nc1-c1ccccc1F)C(C)C	5.6µM*	10%	2%	x	-1%	1
Cc1onc(-c2ccccc2)c1C(=O)Nc1ccc2c(C)cc(=O)oc2c1	-4%	-1%	-5%	16µM*	-1%	-11
CCOc1ccc(C(=O)NC(C(=O)N2CCC2)C(C)C)cc1 (configuration not stated)	-3%	7%	10%	28µM*	0%	-10
COc1ccc(CCNc2oc(-c3ccco3)nc2C#N)cc1	5%	1%	4%	28µM*	0%	-11
CCCCN(C(=O)c1cccc2c(=O)c(C)c(-c3ccccc3)oc12)c1ccccc1	-18%	-18%	-9%	0%	-2%	-18
CCOc1cccc(C2C=C(c3ccc4c(c3)OCO4)NC(c3ccc(Br)cc3)N2)c1O (configuration not stated)	x	x	x	-1%	x	-14
CC(C)C(=O)Nc1nnc(S(=O)(=O)N(C)Cc2ccc(F)cc2)s1	x	x	x	-1%	x	x
O=C(NCc1ccc(Cl)cc1)c1cc2cccc3c2n1CCS3	x	x	x	22µM*	x	x
Cc1ccc(C)c(NC(=S)c2ccc3ccccc3n2)c1	1%	-1%	u	1%	0%	-5
O=C(CCn1c(=O)c2sccc2n(Cc2cc(=O)n3ccccc3n2)c1=O)NCc1ccco1	2%	x	-2%	28µM*	0%	11

Source: PubChem BioAssay
